Test results: PubChem BioAssay AID651820 (National Center for Advancing Translational Sciences (NCATS), 2012)
Out of some 340,000 compounds screened, about 12,000 (3.5%) were called active. About 18% were inconclusive and are not listed. Calls come from the whole dose curve; as a rule, active = well fitted inhibition curve with a large enough effect; inconclusive = small, poorly fitted or top-dose-only effect, or another doubt; inactive = no such curve, though single readings can be large or run the other way. Many of the other results were omitted from the sample, so actives are more common in it than they were. More than one record can exist for a structure, and the calls need not agree.

test: qHTS Assay for Inhibitors of Hepatitis C Virus (HCV); conditions: Huh7.5.1 HCVcc-Cre infection, luciferase reporter, 44 h; series mostly up to 41.8 µM; activity change, negative = inhibition: at the top concentration
Outline: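 Infectious HCV cell culture screen: compound-treated cells (1,000/well, pre-plated 4 h) are infected with HCVcc-Cre at roughly 0.5 moi and grown 44 h. Infection is quantified by luciferase signal after 15 min substrate incubation at room temperature.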
% is set by controls: 0 for no effect and ±100 for the full control effect; potency is the fitted concentration of half-maximal effect.

SMILES	activity change, negative = inhibition	Potency
CCCCCC(O)c1cccc(OCc2ccc3ccccc3n2)c1 (configuration not stated)	0.332% [at 8.37 µM] (inactive)	14.1 µM (active)
Cc1ccc(C)c(NC(=S)NNC(=O)c2csc(C)c2)c1	8.71% (inactive)	
O=C(Cc1ccc(Cl)cc1)c1ccccc1	4.62% (inactive)	
Cc1cn(COC/C=C/c2ccccc2)c(=O)[nH]c1=O	12.5% (inactive)	
COc1ccc(S(=O)(=O)Nc2ccc(S(=O)(=O)N3CCCCC3)cc2)cc1OC	-1.61% (inactive)	
O=C(CN1C2=NCCN2c2ccccc21)c1cccs1	-31.7% (inactive)	
Cc1cc(Oc2ccc(Cl)cc2)nc(SCC(=O)c2ccccc2)n1	-9.04% (inactive)	
N/C(=N\OC(=O)CCc1ccccc1)c1cccnc1	-0.933% (inactive)	
CCCCn1c(SCC(=O)NCC2CCCO2)nc2ccc(N3CCOCC3)cc2c1=O (configuration not stated)	-14.7% (inactive)	
NC(=O)C1(N2CCCC2)CCN(Cc2ccccc2)CC1	19.9% (inactive)	
CCN(CC)C(=O)CN(c1cccc([N+](=O)[O-])c1)S(=O)(=O)c1ccccc1	-6.32% (inactive)	
O=C(CN1CCN(c2ccccn2)CC1)Nc1ccc(Br)cc1	3.8% (inactive)	
O=C(Nc1ccc2sc3ccccc3c(=O)c2c1)c1ccccc1Cl		3.55 µM (active)
COC(=O)c1ccc(C)c(NC(=O)Cn2c(C)csc2=O)c1	4.64% (inactive)	
O=C(CCc1ccccc1Cl)Nc1ccc(S(=O)(=O)Nc2nccs2)cc1	1.35% (inactive)	
CC(=O)Nc1ccc(S(=O)(=O)Nc2nc(-c3ccc(C(C)(C)C)cc3)cs2)cc1	15.6% (inactive)	
O=C1c2ccccc2[C@@H]2C[C@@H](O)[C@H](Nc3ccccc3Cl)CCN12	-5.58% (inactive)	
Cc1cccc(N=C2NC(=O)/C(=C/c3cn(C)c4ccccc34)S2)c1		14.1 µM (active)
Cc1cc2c(cc1C)NC1(C[C@H]3CCC(=O)N4CC[C@@H](C1)[C@@H]34)C(=NC(C)(C)CC(C)(C)C)N2 (some centres not stated)	-6.36% (inactive)	
CCN(CC(=O)Nc1ccccc1C(=O)NC1CC1)Cc1cccs1	0.258% (inactive)	
OCCCNc1nccc(-c2cc(Nc3cccc(Cl)c3)ncn2)n1		2.82 µM (active)
O=C1C(=O)N(c2ccccc2)C(c2ccccc2)C1c1ccccc1 (configuration not stated)	-16.7% (inactive)	
CCn1nc(C(=O)Nc2ccc(N3CCOCC3)cc2)c2ccccc2c1=O	-5.96% (inactive)	
COc1ccccc1CNC(=O)COC(=O)c1cccs1	4.7% (inactive)	
C#CCOCCOCCOCCNc1nc(N2CCN(C(=O)Cn3cc(CCO)nn3)CC2)nc(N2CCN(C(=O)Cn3cc(CCCN=C(N)N)nn3)CC2)n1	42.9% (inactive)	
COc1ccc(C2CC(c3cccs3)=NN2C(=O)CCC(=O)O)cc1OC (configuration not stated)	4.23% (inactive)	

SMILES	activity change, negative = inhibition	Potency
CN(C)S(=O)(=O)c1cccc(NC(=O)COC(=O)c2cc(=O)[nH]c(=O)[nH]2)c1	16.2% (inactive)	
COc1ccc(CN2C(CC(=O)Nc3cccnc3)c3ccc(C(F)(F)F)cc3S2(=O)=O)cc1 (configuration not stated)	5.53% (inactive)	
CC(NC(=O)c1cccc(S(=O)(=O)N2CCc3ccccc3C2)c1)c1ccco1 (configuration not stated)	16.5% (inactive)	
COc1ccc(C(C)(C)C)cc1NC(=O)CCN1C(=O)C2CCCCC2C1=O (configuration not stated)	2.14% (inactive)	
COc1cc(OC)c(C(=O)NNC(=O)c2ccccc2-n2cccc2)cc1OC	-22% (inactive)	
CN(C)c1ccc(/C=N\S(=O)(=O)c2ccccc2)cc1	0.89% (inactive)	
COc1ccc(CNS(=O)(=O)c2ccc(NC(=O)N3CCCCC3)cc2)cc1		8.91 µM (active)
CCN(CC(=O)Nc1cc(Cl)ccc1C)C(=O)CSCc1ccccc1	5.2% (inactive)	
CC(OC(=O)c1cc2ccccc2[nH]1)C(=O)N(C)c1ccccc1 (configuration not stated)	-6.2% (inactive)	
CCc1nnc(NC(=O)c2cc(S(=O)(=O)N3CCCCC3)ccc2C)s1	9.73% (inactive)	
CCc1nnc(NS(=O)(=O)c2ccc(NC(=O)c3cccc(OC(F)(F)C(F)F)c3)cc2)s1	14.1% (inactive)	
CCOc1ccc(C(O)Cn2c(=N)n(CCN3CCCCC3)c3ccccc32)cc1 (configuration not stated)		10 µM (active)
CCC(=O)N1c2ccc(S(=O)(=O)NCc3ccco3)cc2CC1C (configuration not stated)	4.82% (inactive)	
Cc1cccc2nc(CSc3nc4[nH]ncc4c(=O)n3-c3cccc(Cl)c3)cc(=O)n12	-0.622% [at 0.335 µM] (inactive)	
CCN(C(=O)COC(=O)c1c(C)nn(-c2ccccc2)c1Cl)c1c(N)n(Cc2ccccc2)c(=O)[nH]c1=O	-29.1% (inactive)	
COCCCn1c(SCC(=O)Nc2oc(C)c3c(C)n[nH]c(=O)c23)nc2sc3c(c2c1=O)CCC3	6.64% (inactive)	
Cc1ccccc1NC(=S)NNC(=O)c1cccc(Br)c1	20.4% (inactive)	
CCCCn1c(N)c(N(CC(C)C)C(=O)CSc2ccc([N+](=O)[O-])cc2)c(=O)[nH]c1=O	0.648% (inactive)	
Cc1cc(Br)ccc1NC(=O)c1sc2ncn(CC(=O)N3CCN(c4ccccn4)CC3)c(=O)c2c1C	9.26% (inactive)	
C=CC[C@@H](CC(=O)N[C@@H](CO)Cc1ccccc1)C(=O)N[C@H](COC(=O)[C@H](CC=C)CC(=O)OC(C)(C)C)Cc1ccccc1	22.3% (inactive)	
Nc1ccc(Oc2ccc(Cl)cc2)cc1		7.94 µM (active)
COc1ccc(C(=O)NCc2ccc(Cl)cc2)cc1S(=O)(=O)N1CCCC1	7.82% (inactive)	
O=C(NCC1CCCO1)c1cc2c([nH]c3ccccc32)c(-c2ccc(F)cc2)n1 (configuration not stated)		1.58 µM (active)
COc1ccc(C(=O)COC(=O)C(O)c2ccccc2)c(OC)c1 (configuration not stated)	3.53% (inactive)	
CCCn1c(=NC(C)=O)c(C(=O)OCC)cc2c(=O)n3ccccc3nc21	-22.4% (inactive)	
CSCCC(NC(=O)COc1ccccc1)C(=O)OCc1ccc(Cl)cc1 (configuration not stated)	25.3% (inactive)	

SMILES	activity change, negative = inhibition	Potency
O=C(Nc1cccc2c1CCCC2)c1ccc(F)cc1	-21.5% (inactive)	
CC/C(=N\NC(=S)NC(C)C)c1ccc(OC(F)F)cc1		10 µM (active)
CC(NC(=O)COC(=O)CCC(=O)c1ccc(Cl)cc1)c1ccccc1 (configuration not stated)	-14.6% (inactive)	
COc1cccc(CNS(=O)(=O)c2ccc3c(c2)CC(C)N3C(=O)C2CCC2)c1 (configuration not stated)		6.31 µM (active)
CCCN(CC1CC1)C(=S)NC(=O)c1ccccc1Br	11.2% (inactive)	
COc1ccc(C(=O)OCC(=O)N2CC(=O)Nc3ccccc32)cc1Br	11.8% (inactive)	
O=C(O)COc1ccc(/C=N/O)cc1Br	14.8% (inactive)	
CC(Cc1ccccc1)C(=O)N(C)Cc1ccccc1 (configuration not stated)	-10.3% (inactive)	
Brc1ccc(OCCn2ccnc2)cc1	18.5% (inactive)	
Cc1csc(=O)n1CCC(=O)OCC(=O)NNC(=O)c1ccc(Br)cc1	7.44% (inactive)	
CN1CCN(S(=O)(=O)c2cccc(C(=O)N3CCc4ccccc43)c2)CC1	21% (inactive)	
COC(=O)C1=C(c2ccc(F)cc2F)C[C@@H]2CC[C@H]1N2C(=O)NC1CC1	18.2% (inactive)	
COc1cccc(-c2cc3nc4c(c(N5CCC6(CC5)OCCO6)n3n2)CCCC4)c1		12.6 µM (active)
CC(C)(C)C(=O)Nc1ccc(C(=O)N/N=C/c2ccccc2OC(=O)c2ccc(Cl)cc2Cl)cc1		10 µM (active)
Cc1cccc(NC(=O)Nc2nnc(-c3ccccc3)o2)c1	-2.53% (inactive)	
NS(=O)(=O)c1cccnc1Nc1cccc(Cl)c1	-3.49% (inactive)	
CC(C)(CNC(=O)c1ccc(Cl)c(S(=O)(=O)N2CCc3ccccc3C2)c1)N1CCOCC1		7.08 µM (active)
COc1cccc(NC(=S)NCc2ccco2)c1	-5.4% (inactive)	
O=C(NCCc1ccc(F)cc1)c1ccc(S(=O)(=O)N2CCCCC2)cc1	-27.2% (inactive)	
O=C(Nc1c[nH]c(=O)[nH]c1=O)OCc1ccccc1	6.8% (inactive)	
Cc1cccc(NC(=O)c2ccc([N+](=O)[O-])o2)c1		3.55 µM (active)
CCOc1ncccc1C(=O)NNC(=O)c1cccc(S(=O)(=O)Nc2ccccc2OC)c1	3.32% (inactive)	
CCc1ccc(Nc2n[n+](-c3ccccc3)c(-c3cccc(Cl)c3Cl)s2)cc1		10 µM (active)
O=C(/C=C/c1ccc(OCc2c(F)cccc2Cl)cc1)N1CCOCC1	4.94% (inactive)	
Cc1ccsc1C(=O)NC1CCCCC1C (configuration not stated)	4.79% (inactive)	
CC1CC(C)(C)CC2(C1)NC(=O)N(CC(=O)Nc1nccs1)C2=O (configuration not stated)	21.6% (inactive)	

SMILES	activity change, negative = inhibition	Potency
COc1ccc(OC)c(NC(=O)c2sc3nc(C)cc(C)c3c2N)c1	20.2% (inactive)	
O=C(Nc1ccc2ccccc2c1[N+](=O)[O-])c1ccccc1	-0.234% (inactive)	
COC(=O)c1ccc(CNC(=O)c2ccc(S(=O)(=O)N3CCCCCC3)cc2)cc1	4.24% (inactive)	
Cc1ccc(Oc2cnn(-c3ccccc3)c(=O)c2Br)cc1	10.5% (inactive)	
O=C(NCCCN1CCOCC1)c1cn(-c2ccccc2)nc1-c1ccc(F)cc1	-20.5% (inactive)	
O=C(COc1ccccc1Cl)N1N=C(c2cccs2)CC1c1ccco1 (configuration not stated)	-14.1% (inactive)	
O=C(COC(=O)c1ccc(Br)o1)NC12CC3CC(CC(C3)C1)C2	7% (inactive)	
CC(=O)c1ccc2c(c1)c1ccccc1n2CC(C)C		2.51 µM (active)
CCOC(=O)CCCN1CC(O)=C(c2nc3ccccc3s2)C1=N	-7.47% (inactive)	
CCN(CC)S(=O)(=O)c1ccc(N(C)Cc2ccc(C(F)(F)F)cc2)nc1		14.1 µM (active)
CCOc1ccc(-n2c(O)c(/C=N/Nc3nc(C)cc(C)n3)c3ccccc3c2=O)cc1		2.24 µM (active)
COc1ccc(NC(=O)N(C)C[C@H]2Oc3ccc(NC(=O)C4CC4)cc3C(=O)N([C@H](C)CO)C[C@@H]2C)cc1	-1.35% (inactive)	
COc1ccc(CCNC(=O)COC(=O)C2CCCCC2)cc1	19.3% (inactive)	
CN(C)c1nc(N)nc(CSc2nnnn2-c2cccc3ccccc23)n1		3.16 µM (active)
COc1cc(/C=N/O)cc(Br)c1OS(=O)(=O)c1ccc(C)cc1	-28.6% (inactive)	
O=C(COC(=O)c1ccc(O)cc1O)NC(=O)c1ccccc1	17.8% (inactive)	
Cn1c(Nc2cccc(Cl)c2)nc2ccccc21	-15.3% (inactive)	
COc1cccc(NC(=O)CN(C)C(=O)c2cc(C3CC3)nn2-c2ccccc2)c1	-21.5% (inactive)	
CCn1c(NCCc2ccc(OC)c(OC)c2)nc2c1c(=O)n(C)c(=O)n2C		11.2 µM (active)
C/C(=N/OC(=O)c1c(-c2c(F)cccc2Cl)noc1C)c1cnccn1	0.663% (inactive)	
CN1CCC(N(C)C(=O)c2ccc(Cl)c(S(=O)(=O)Nc3ccc(Cl)cc3)c2)CC1	7.94% (inactive)	
O=C(CCC(=O)c1cccs1)Nc1nc2ccccc2s1	-15% (inactive)	
Clc1ccc(Cn2ncc3c(NCc4cccnc4)ncnc32)cc1		11.2 µM (active)
